Assay outcomes from PubChem BioAssay.
HT1080 IDH1KD tx – HT-1080 IDH1 knockdown cell toxicity (counter line); HT-1080 IDH1 knockdown viability, ATP luminescence, 48 h; 360,000 tested, 2% active; Potency, µM (doses to about 46.1 µM), for the others: at the highest dose activity, negative = toxicity, hits mostly cytotoxic; AID 686971;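 note: potency is the fitted concentration of half-maximal effect; 0% = DMSO wells and -100% = cell-free medium wells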
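Knockdown cells (IDH1KD HT-1080) received compounds 2 h after plating at 750 cells/well and were kept 48 h at 37 °C in 5% FBS RPMI. A CellTiter-Glo luminescence read gave % activity for curve fitting.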
IL1B secr inh – inhibitors of inflammasome signaling (IL-1 beta secretion); THP-1 LPS/ATP IL-1B secretion, AlphaLISA, 16 h; active compounds read low; activity change, % at 57.5 µM; 360,000 tested, 4.7% active; AID 743279; in the data active = activity change below about -50%; inconclusive = mostly about -30% to -49%
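Secreted IL-1B measured by AlphaLISA bead assay after 16 h compound exposure of THP-1 cells; compounds (final up to 57.5 uM) added 1 h before LPS (250 ng/mL) and ATP (1.25 mM) stimulation; lower signal means less secretion.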
TDP1 cell noCPT – qHTS for Inhibitors of human tyrosyl-DNA phosphodiesterase 1 (TDP1): qHTS in cells in absence of CPT; DT40 Tdp1-/- hTDP1 cells, no CPT, ATP luminescence, 48 h; Potency, µM (series often up to 46.2 µM), for the others: top-dose activity change, negative = growth inhibition, most hits filed as inhibitors; 420,000 tested, 15% active; AID 686978, 2013; note: potency is the fitted concentration of half-maximal effect; nearly all actives have a fitted effect of over 55% in size
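Cells were dispensed at 400 per well, compounds added by pin tool, plates incubated ≥48 hr at 37 °C, then CellTiter-Glo added for 30 min at room temperature before luminescence reading. Line: DT40 Tdp1-/- complemented with hTDP1; camptothecin omitted.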
DT40 TDP1 CPT – growth inhibition of DT40 Tdp1-/-;hTDP1 cells with camptothecin (screen for TDP1 inhibitors). chicken DT40 Tdp1-/-;hTDP1 cells + 20 nM CPT, ATP luminescence, 48 h. 420,000 tested, 12% active. Potency, µM (highest dose often 46.2 µM), for the others: at the highest dose activity change, negative = growth inhibition, hits mostly inhibitors; note: potency is the fitted concentration of half-maximal effect; nearly all actives have a fitted effect of over 55% in size
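Cell growth measured by CellTiter-Glo luminescence after a minimum 48 h, 37 C compound exposure with 20 nM CPT in Tdp1-knockout DT40 cells stably expressing hTDP1, seeded 400/well; qHTS titration format.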
HT1080-NT tox – kills 2HG-producing HT-1080-NT fibrosarcoma cells. 360,000 tested, 1.6% active. HT-1080-NT fibrosarcoma viability, CellTiter-Glo ATP luminescence, 48 h. Potency, µM (titrated, usually from 46.1 µM), inactives show at the highest dose activity, negative = less viability, actives largely listed as cytotoxic;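 note: NT is the 2HG producing partner of a matched IDH1 knockdown line; potency is the fitted concentration of half-maximal effect; 0% = DMSO-treated cells and -100% = media-only wells without cells; nearly all actives have a fitted effect of over 55% in size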
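Luminescent CellTiter-Glo readout after 48 hours of compound exposure at 37 degrees C defined viability of HT-1080-NT cells. Activity was normalized to DMSO wells and cell-free media wells; concentration-response curves were fitted and assigned curve classes.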
* marks the source's active call; other numbers are inactive results; i = inactive; ? = inconclusive; . = no result given. An excerpt weighted towards active compounds, which were near 19% of everything screened. Unless noted, calls come from the whole dose curve; as a rule, active = well fitted curve in the direction sought with a large enough effect; inconclusive = small, poorly fitted or top-dose-only effect, or another doubt; inactive = no such curve, though single readings can be large; an effect the other way counts as inactive or inconclusive. Unless noted, % is set by controls: 0 for no effect and ±100 for the full control effect.

SMILES	HT1080 IDH1KD tx	IL1B secr inh	TDP1 cell noCPT	DT40 TDP1 CPT	HT1080-NT tox
CCc1ccc(C(=O)c2c(N)c(-c3nc(-c4ccc5c(c4)OCO5)cs3)c3ccccn23)cc1	.	.	-21%	-9%	.
Cc1c(=O)n(OCc2ccc(Cl)cc2)c2ccccc2[n+]1[O-]	0%	16	6.5µM*	-10%	1%
S=C(NCCc1ccccn1)Nc1ccc(Cl)c(Cl)c1	10%	-19	?	?	16%
Cc1ccc(C2CC(c3cccc(Cl)c3)n3nc(N)nc3N2)cc1 (centres undefined)	9%	-22	18µM*	15µM*	15%
COc1cccc(-c2sc3ccccc3c2-c2ccc(OCCN3CCCC3)cc2)c1	?	-23	8.2µM*	9.2µM*	?
Cc1cc(C)cc(Nc2cc(C(=O)NC3CCC(C)CC3)c3ccccc3n2)c1 (centres undefined)	.	.	9.2µM*	?	.
COc1ccc(N2CCN(C(=O)COC(=O)CCc3ccccc3)CC2)cc1	11%	30	-5%	2%	-9%
COc1ccc(NC(=O)c2c(NCc3cccs3)sc3c2CCCCC3)cc1	.	.	9.2µM*	9.2µM*	.
O=C(CC1C(=O)NCCN1Cc1ccc(F)cc1)NCCCn1cccn1 (centres undefined)	6%	18	5%	0%	-1%
Cc1ccc(S(=O)(=O)N2C[C@H]3N(C(=O)OC(C)C)N(C(=O)OC(C)C)C[C@H](OC(=O)NCc4ccccc4)[C@@]3(O)C2)cc1	-1%	-10	21µM*	21µM*	-2%
COc1ccc(OCC(=O)Nc2ccc(Cl)c(-c3nc4ncccc4o3)c2)cc1	.	.	-23%	-25%	.
O=C(Nc1ccc2nc(-c3cccs3)c(-c3cccs3)nc2c1)N1CCOCC1	?	-60*	13µM*	?	-17%
Cc1cccc(OCC(=O)Nc2ccccc2C(=O)OCc2cc(=O)n3nc(C)sc3n2)c1	.	.	-29%	-6%	.
CN(C(=O)COC(=O)CSc1ccccc1)c1c(N)n(Cc2ccccc2)c(=O)[nH]c1=O	-3%	14	-4%	6%	0%
O=C(COC(=O)C1CCN(S(=O)(=O)c2ccccc2)CC1)NC(=O)c1ccc(OC(F)F)cc1	1%	8	-12%	4%	-1%
NC(=O)c1ccsc1NC(=O)COC(=O)CNC(=O)c1ccc(Cl)cc1	4%	11	-4%	3%	14%
Cc1ccc(NC(=O)CCc2nc3cccnc3n2-c2ccccc2)cc1Cl	.	.	16µM*	16µM*	.
COC(=O)c1cccc(N2C(=O)C[C@](Sc3ccc(C)cc3)(C(=O)OC)[C@H]2c2ccccc2)c1	?	7	23µM*	?	?
CCN(CC)S(=O)(=O)c1ccc(OC)c(NC(=O)CSc2ccccc2)c1	-9%	0	?	-30%	-5%
Cc1ccc(NC(=O)Nc2nc3c(s2)CCCCCC3)cc1C	.	.	13µM*	13µM*	.
COc1ccccc1/C=N/NC(=O)c1ccc2c(c1)OCO2	11%	2	1%	-1%	8%
O=C(NN=Cc1cccc([N+](=O)[O-])c1)c1cc(-c2cccnc2)nc2ccccc12	-1%	12	?	?	0%
COc1ccc(S(=O)(=O)Nc2ccccc2C(=O)NCc2cccnc2)cc1	-12%	-14	?	-7%	-22%
O=C(Nc1ccc(N2CCCCC2)c(Cl)c1)c1cccnc1	?	0	?	?	?
C/C(Cn1nnc([N+](=O)[O-])n1)=N\NC(=O)c1cccc(Cl)c1	?	31	?	16µM*	?
SMILES	HT1080 IDH1KD tx	IL1B secr inh	TDP1 cell noCPT	DT40 TDP1 CPT	HT1080-NT tox
Clc1ccc(Cn2c(/C=C/c3ccco3)nc3ccccc32)cc1	?	-94*	?	?	?
COc1cccc(CN2CCC2(C)C(=O)Nc2ccc(Cl)c(Cl)c2)c1F (centres undefined)	?	-3	?	21µM*	-22%
Cc1cccc(C(=O)Nc2ccccc2C(=O)OCc2c(C)noc2C)c1	-1%	-57*	?	-16%	9%
Cc1cccc(C(=O)OCC(=O)N2CCCC2=O)c1O	-3%	0	12%	0%	1%
CC(C)(C)c1ccc(CC(=O)N2CCC2(C)C(=O)Nc2cccc3cccnc23)cc1 (centres undefined)	?	-4	23µM*	?	?
CC(=O)Nc1cccc(C(=O)OCc2csc(CC(=O)Nc3ccccc3C)n2)c1	-9%	7	-5%	5%	0%
